Only some compounds are listed: those with a hit (about 3.5% of all), similar ones and a draw of the others.
GPR151 activ: human GPR151 activation; Q8TDV0; PathHunter beta-arrestin GPR151 cells, luminescence; activation, % at 11.2 µM; hit rate 1% among 650,000; in the data active = activation above about 4.9%;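 also: 0% = median of compound wells and 100% = cells with positive control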
MITF inh: human MITF inhibition, primary screen. AlphaScreen MITF homodimerization, bead proximity signal. inhibition, % at 2.6 µM. hit rate 0.91% among 650,000. AID 1259374; in the data active = inhibition above about 50%;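 also: 0% = vehicle wells with protein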
TEAD-YAP block: TEAD-YAP interaction inhibition. inhibition, % at 9.12 µM. HEK-TIYL cells, TEAD-Gal4/YAP UAS-luciferase luminescence. hit rate 1.4% among 640,000. AID 1259422; in the data active = inhibition above about 32%;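 also: 0% = median of test compound wells and 100% = reference inhibitor wells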
FBW7 act: human FBW7 E3 ligase activation, primary screen; Q969H0; AlphaScreen FBW7–phospho-cyclin E peptide binding, activator screen; normalized activity (activation), % at 26.1 µM; hit rate 0.13% among 650,000; AID 1259310; in the data active = normalized activity above about 1.9%;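 also: purified mutant Fbw7 with reduced substrate affinity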
Target sequence (Q969H0 whole entry, looked up): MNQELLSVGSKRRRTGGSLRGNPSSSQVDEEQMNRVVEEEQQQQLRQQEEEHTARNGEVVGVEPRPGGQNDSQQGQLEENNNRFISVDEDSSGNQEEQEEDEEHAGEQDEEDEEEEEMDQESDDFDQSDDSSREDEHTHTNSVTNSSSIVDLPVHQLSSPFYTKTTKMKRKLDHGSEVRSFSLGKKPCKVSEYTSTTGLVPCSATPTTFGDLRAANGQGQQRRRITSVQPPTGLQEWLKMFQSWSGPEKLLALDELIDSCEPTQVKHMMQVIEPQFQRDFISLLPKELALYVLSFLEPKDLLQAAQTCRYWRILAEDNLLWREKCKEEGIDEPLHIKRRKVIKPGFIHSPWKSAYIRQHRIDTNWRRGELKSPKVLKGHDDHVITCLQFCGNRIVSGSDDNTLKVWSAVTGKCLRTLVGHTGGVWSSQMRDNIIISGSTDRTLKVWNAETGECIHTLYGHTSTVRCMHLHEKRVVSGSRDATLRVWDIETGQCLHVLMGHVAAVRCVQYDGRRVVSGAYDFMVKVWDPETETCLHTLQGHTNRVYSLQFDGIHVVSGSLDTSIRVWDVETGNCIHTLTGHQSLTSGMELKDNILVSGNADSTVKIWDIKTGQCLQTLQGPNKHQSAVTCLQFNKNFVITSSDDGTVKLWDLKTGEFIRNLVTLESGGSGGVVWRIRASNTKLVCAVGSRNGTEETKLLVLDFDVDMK
* = called active by the depositor.

SMILES	GPR151 activ	MITF inh	TEAD-YAP block	FBW7 act
CC(C)n1cnc2c(NCc3nc4ccccc4[nH]3)nc(Nc3cccc(N(C)C)c3)nc21	2	14	43*	0
Cc1cc(F)ccc1S(=O)(=O)NCC(c1ccsc1)N1CCOCC1 (stereo not given)	-2	9	11	0
Cc1ccc(S(N)(=O)=O)cc1NC(=O)/C=C/c1c(Cl)cccc1Cl	0	-3	-9	0
Cc1nc(C)n(-c2ccc(Nc3cc(-n4cc(C)c(Nc5ccccc5)n4)ccn3)cc2)n1	2	27	25	1.9*
C/C(=N\Nc1cccc(C(F)(F)F)c1)C1CC1	1	40	-8	3.4*
CCN1C(=O)c2cccc3c(N4CCOCC4)ccc(c23)C1=O	2	-11	-35	0
O=C1CCCC2=C1C(c1cccc(Br)c1)Nc1ccc(C(=O)c3ccccc3)cc1N2 (stereo not given)	1	7	68*	0
COc1ccc(CNc2ccc3ncc(-c4ccco4)n3n2)cc1	0	15	-12	0
Cc1ccc(Cn2c(CN(C)Cc3ccccc3)nc3c2c(=O)n(C)c(=O)n3C)cc1	0	-18	-5	0
Cc1ccc(-n2c(C)cc(/C=C3/C(=N)N4C=CSC4=NC3=O)c2C)c(C)c1	-1	-2	64*	0
Cc1ccc(Nc2nc(-c3cccs3)cs2)nc1	-3	4	56*	0
Cc1cc(/C=C2\C(=O)NC(=O)N(c3cccc(F)c3)C2=O)c(C)n1C	1	55*	1	0
COc1ccccc1NC(=O)Cn1c(-c2nonc2N)nc2ccccc21	0	1	65*	0
Cc1nc2ncccn2c1-c1csc(Nc2ccc(Cl)cc2)n1	-1	-2	54*	0
COc1ccc(OC)c(NC(=O)c2c(Cl)nc(Cl)c(Cl)c2Cl)c1	-1	-5	64*	0
CCn1c(C)nc2cc(C(=O)NNC(=O)NC3CCCCC3)ccc21	0	9	0	0
Cc1nnc(SCC(=O)Nc2ccc(Cl)c(Cl)c2)s1	0	10	18	0
CCc1cc(CNCc2c(C(=O)N3C[C@@H](C)O[C@@H](C)C3)nc3ccc(Cl)cn23)on1	0	3	-6	0
Cc1ccccc1NC(=O)/C(Cl)=C(\Cl)S(=O)(=O)C(C)C	-1	-15	52*	0
Cc1onc(-c2c(Cl)cccc2Cl)c1C(=O)N1CCN(c2cccc(C(F)(F)F)c2)CC1	1	16	54*	0
O=C(Nc1nc2ccc(-c3cn[nH]c3)cc2s1)C1CNCC1c1ccccc1 (stereo not given)	-1	13	54*	1
CC1CC(C(O)c2ccccn2)C(=O)C(C(O)c2ccccn2)C1 (stereo not given)	-1	-4	40*	0
CCN1C(=O)CC(C(=O)Nc2ccc(Br)cc2)SC1=Nc1ccc(OC)cc1 (stereo not given)	1	-12	34*	0
CCOc1ccccc1-c1cc(C(=O)N/N=C/c2cccc(OCC)c2O)[nH]n1	-2	18	69*	0
Cc1nc(SCC(=O)OC(C)C)c2c(C)c(C)sc2n1	-1	0	2	0
SMILES	GPR151 activ	MITF inh	TEAD-YAP block	FBW7 act
O=C(CSc1nc2[nH]ncc2c(=O)n1-c1ccc(Cl)cc1)NCc1cccs1	0	14	13	0
CCN(CC)c1cc(-c2ccccn2)nc(-c2ccccn2)n1	1	113*	86*	-1
O=C(CSc1nc2c(c(=O)[nH]1)CN(Cc1ccccc1)CC2)NCc1ccccc1	-2	-9	8	0
COc1ccc(-c2cn3cc(C)ccc3n2)cc1	-8	-3	82*	0
Cc1c(NC(=O)COc2ccc(Br)cc2)cccc1[N+](=O)[O-]	-2	5	-1	0
CS(=O)(=O)Nc1cccc(-c2cnn3c(N4CCOCC4)ccnc23)c1	-2	4	-1	2.0*
Cc1cc(N2CCCCC2)nc(NCCNS(=O)(=O)Cc2ccccc2)n1	-1	4	55*	0
Cc1ccc(CS(=O)(=O)CC2Nc3ccc(C(=O)N4CCN(c5cccc(C(F)(F)F)c5)CC4)cc3NC2=O)cc1 (stereo not given)	0	-1	0	0
Cc1ccc(N/C(=N/S(=O)(=O)c2ccccc2)c2ccccc2)cc1	1	9	44*	0
COc1ccc2c(c1)CC(C(=O)Nc1ccc(-c3cn[nH]c3C)cc1OCCO)CO2 (stereo not given)	-1	20	55*	1
COc1ccc(CN2CCN(Cc3ccccn3)CC2)cc1	1	43	-3	0
COc1ccccc1CCNC(=O)c1ccc2c(c1)CC(c1nc3ccc(-c4ccnc(N)n4)cc3[nH]1)CO2 (stereo not given)	-1	-7	29	3.0*
Cc1ccc(C(=O)COC(=O)c2ccccc2[N+](=O)[O-])cc1C	-4	19	49*	0
C/C(=N\NC(=S)NCCc1ccccc1)c1ccccn1	1	26	88*	-1
O=C(Nc1ccccc1)c1cccc(Br)c1	1	14	-25	0
Cc1cc(C(=O)N/N=C/c2ccc(OC(F)F)cc2)c2ccccc2n1	2	0	55*	0
CCN(CC)c1ccc(/C=N/NC(=O)c2nonc2N)cc1	-4	-19	46*	0
COCCN1C(=O)CC(CC(=O)N2CC3CC4CC(C3)CC2C4)(c2ccccc2F)C1=O (stereo not given)	-1	16	-5	0
CC(=O)NC(C(=O)OCC(=O)N(c1ccccc1)c1ccccc1)C(C)C (stereo not given)	0	8	-7	0
COc1cccc2c(NCCCN3CCCC3=O)nc(C(Cl)(Cl)Cl)nc12	0	-1	2	0
CC(C)(C)S(=O)(=O)Nc1nccnc1-c1ccc(CO)cc1	-1	22	-5	0
COc1ccc(OC)c(-n2c(CNC(=O)c3ccc(S(=O)(=O)N4CCCC4)cc3)nnc2SCC(=O)Nc2nccs2)c1	-1	4	9	0
Cc1cc2nc(-c3cccnc3SCC(=O)N3CCCC3)[nH]c2cc1C	-5	2	-7	0
Cc1sc2ncn(-c3ccc(Cl)cc3)c(=O)c2c1C	-1	3	-12	0
CCOC(=O)C1CCN(c2c(Nc3cccc(SC)c3)c(=O)c2=O)CC1	0	1	55*	0
SMILES	GPR151 activ	MITF inh	TEAD-YAP block	FBW7 act
CN(C)c1ccc(Nc2nc(-c3cccs3)cs2)cc1	-2	14	70*	0
CC(=O)NC1=NN(C(C)=O)C(C)(c2cccc(OC(C)=O)c2)S1 (stereo not given)	1	0	64*	0
COc1ccc(OCC2c3cc(OC)c(OC)cc3CCN2C(=O)/C=C/c2cc(OC)c(OC)c(OC)c2)cc1 (stereo not given)	-1	-4	29	0
Cc1cc(C)c(S(=O)(=O)Nc2ccc(C#N)cc2)c(C)c1	-1	-10	-3	1
Cc1ccc2nc(-c3ccc(N4C(=O)CC(N5CC(C)CC(C)C5)C4=O)cc3)sc2c1 (stereo not given)	0	-3	-17	0
COc1ccccc1NCn1c(=O)sc2ccccc21	0	5	12	0
COc1cc2nc(Oc3ccccc3)nc(Nc3ccccc3)c2cc1OC	1	1	38*	0
O=C(COc1cccc(F)c1)NNC(=O)c1ccc(Cl)c([N+](=O)[O-])c1	0	1	13	0
O=C(CN1CCOCC1)N/N=C/c1c(O)ccc2ccccc12	0	18	36*	-2
